Measurements published in PubChem BioAssay (NCI).
The panel holds about 79,000 compounds, 15% with a hit somewhere; the sample as a whole holds those more often. Activity calls are given as the source filed them. Cut-off read from the data, not from the text of the source: active = growth inhibition above about 70%; inactive = the rest.

Columns and labels:
[1] = NCI Yeast Anticancer Drug Screen. Data for the rad52 strain (AID 147);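 note: 0% = growth of vehicle-treated control cultures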; settings: S. cerevisiae rad52 mutant growth inhibition, hits give high values
Summary of the method: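 Yeast strain carrying a DNA damage repair alteration was exposed to test compounds. Growth inhibition was measured relative to vehicle-treated controls.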

[2] = NCI Yeast Anticancer Drug Screen. Data for the wt1 strain (AID 149);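 note: 0% = growth of vehicle-treated wt1 cultures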; settings: S. cerevisiae wt1 strain (SPY 50644) growth inhibition, hits give high values
Summary of the method: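 Measured: growth of wt1 yeast under compound versus vehicle treatment, reported as inhibition.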

[3] = NCI Yeast Anticancer Drug Screen. Data for the rad50EPP+ strain (AID 151);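 note: 0% = growth of vehicle-treated control cultures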; settings: S. cerevisiae rad50 mutant strain, hits give high values
Summary of the method: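 Yeast strain carrying rad50 alteration (rad50EPP+) exposed to compounds; growth inhibition measured relative to vehicle-treated controls.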

[4] = NCI Yeast Anticancer Drug Screen. Data for the mgt1 strain (AID 153); settings: S. cerevisiae mgt1 mutant growth inhibition, hits give high values
Summary of the method: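 Yeast mgt1 strain (DNA repair/cell-cycle alteration panel) exposed to compounds; growth inhibition measured relative to vehicle-treated controls.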

[5] = NCI Yeast Anticancer Drug Screen. Data for the rad50 strain (AID 155);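 note: 0% = growth of vehicle-only cultures of the same strain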; settings: S. cerevisiae rad50 strain growth inhibition, hits give high values
Summary of the method: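 Growth of the mutant yeast was measured after compound exposure and referenced to vehicle-treated cultures.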

[6] = NCI Yeast Anticancer Drug Screen. Data for the mec2-1 strain (AID 157); settings: S. cerevisiae mec2-1 strain, hits give high values
Summary of the method: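 mec2-1 yeast strain, carrying an alteration in DNA damage repair or cell cycle control, was exposed to compounds; growth inhibition was measured relative to vehicle-treated controls.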

[7] = NCI Yeast Anticancer Drug Screen. Data for the rad14 strain (AID 159);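 note: 0% = growth of vehicle-treated control cultures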; settings: S. cerevisiae rad14 strain growth inhibition, hits give high values
Summary of the method: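 Here, inhibition of yeast growth was measured after compound exposure, using a strain with a genetic defect in DNA damage repair and vehicle-treated cultures as the reference.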

[8] = NCI Yeast Anticancer Drug Screen. Data for the sgs1 mgt1 strain (AID 161);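 note: 0% = growth of cultures given vehicle only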; settings: S. cerevisiae sgs1 mgt1 strain, hits give high values
Summary of the method: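 This yeast growth screen uses a strain with defined DNA-repair lesions; compound-treated growth is compared with vehicle-treated growth.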

[9] = NCI Yeast Anticancer Drug Screen. Data for the cln2 rad14 strain (AID 165);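 note: 0% = growth equal to vehicle treated cultures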; settings: S. cerevisiae cln2 rad14 strain, hits give high values
Summary of the method: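 Yeast carrying cln2 and rad14 alterations (cell cycle control and DNA damage repair) were exposed to compounds. Growth inhibition was measured against vehicle-treated controls.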

[10] = NCI Yeast Anticancer Drug Screen. Data for the bub3 strain (AID 167); settings: S. cerevisiae bub3 mutant strain, hits give high values
Summary of the method: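 Whole-cell yeast assay. The mutant strain was incubated with compounds, and growth inhibition was determined by comparison with vehicle-treated cells.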

[11] = NCI Yeast Anticancer Drug Screen. Data for the wt2 strain (AID 169);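 note: 0% = growth of vehicle-treated yeast cultures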; settings: S. cerevisiae wt2 strain growth inhibition, hits give high values
Summary of the method: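 Yeast cells were exposed to test compounds, and growth inhibition was measured relative to vehicle-treated controls.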

[12] = NCI Yeast Anticancer Drug Screen. Data for the mlh1 strain (AID 171);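 note: 0% = growth of vehicle-treated control cultures of the same strain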; settings: S. cerevisiae mlh1 strain growth inhibition, hits give high values
Summary of the method: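 Yeast carrying a defined genetic alteration in DNA damage repair or cell cycle control were exposed to test compounds. Growth inhibition was measured relative to vehicle-treated controls.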

[13] = NCI Yeast Anticancer Drug Screen. Data for the sgs1 strain (AID 173);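 note: 0% = growth of vehicle-only control cultures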; settings: S. cerevisiae sgs1 mutant, hits give high values
Summary of the method: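 Yeast mutant strains carrying defined defects in DNA damage repair or cell cycle control were exposed to test compounds. Growth inhibition was scored against vehicle-treated controls.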

[14] = NCI Yeast Anticancer Drug Screen. Data for the mlh1 rad18 strain (AID 175); settings: S. cerevisiae mlh1 rad18 strain growth inhibition, hits give high values
Summary of the method: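 Growth inhibition of the yeast strain was measured after compound exposure and expressed relative to vehicle-treated controls. The strain carries defined defects in DNA damage repair.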

[15] = NCI Yeast Anticancer Drug Screen. Data for the rad18 strain (AID 177); settings: S. cerevisiae rad18 mutant growth inhibition, hits give high values
Summary of the method: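 Yeast carrying a defined DNA damage repair alteration were exposed to compounds. Growth inhibition was expressed relative to vehicle-treated controls.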

[16] = NCI Yeast Anticancer Drug Screen. Data for the CLN2oe strain (AID 163);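 note: 0% = growth of vehicle-only control cultures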; settings: S. cerevisiae CLN2oe strain, hits give high values
Summary of the method: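 Yeast cells carrying a defined cell-cycle control alteration were exposed to test compounds. Growth inhibition was scored against vehicle-treated control cultures.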

[17] = at 5.0 µM (retest, dose inferred, filed as 0.5)
[18] = at 50.0 µM (retest, dose inferred, filed as 5.0)

Measured: growth inhibition

O=C(Cc1ccccc1)NNc1nc(NNC(=O)c2ccncc2)nc(Nc2ccc([N+](=O)[O-])cc2)n1
active: [5]; at 50.0 µM 71.5% | [8]; at 50.0 µM 87.3% | [10]; at 50.0 µM 77.7% | [14]; at 50.0 µM 86.2%
inactive: [1]; at 1.2 µM 23% | [1]; at 3.7 µM 29% | [1]; at 11.0 µM 68% | [1]; at 33.0 µM 59% | [1]; at 100.0 µM 54% | [2]; at 1.2 µM -81% | [2]; at 3.7 µM 3% | [2]; at 11.0 µM 12% | [2]; at 33.0 µM 19% | [2]; at 100.0 µM 17% | [3]; at 1.2 µM 4% | [3]; at 3.7 µM 10% | [3]; at 11.0 µM 11% | [3]; at 33.0 µM 11% | [3]; at 100.0 µM -3% | [4]; at 1.2 µM 4% | [4]; at 3.7 µM 13% | [4]; at 11.0 µM 52% | [4]; at 33.0 µM 62% | [4]; at 100.0 µM 56% | [5]; at 1.2 µM 2% | [5]; at 3.7 µM 9% | [5]; [17] 8% | [5]; at 11.0 µM 21% | [5]; at 33.0 µM 25% | [5]; [18] 54% | [5]; at 100.0 µM 21% | [6]; at 1.2 µM 3% | [6]; at 3.7 µM 9% | [6]; [17] 3% | [6]; at 11.0 µM 27% | [6]; at 33.0 µM 34% | [6]; [18] 18% | [6]; at 50.0 µM 47% | [6]; at 100.0 µM 23% | [7]; at 1.2 µM -3% | [7]; at 3.7 µM 2% | [7]; at 11.0 µM 12% | [7]; at 33.0 µM 14% | [7]; at 100.0 µM 11% | [8]; [17] 0% | [8]; [18] 41% | [9]; [17] 42% | [9]; [18] 3% | [9]; at 50.0 µM 64.3% | [10]; at 1.2 µM -2% | [10]; at 3.7 µM -4% | [10]; [17] 6% | [10]; at 11.0 µM 11% | [10]; at 33.0 µM 17% | [10]; [18] 40% | [10]; at 100.0 µM 15% | [11]; at 1.2 µM -3% | [11]; at 3.7 µM 10% | [11]; at 11.0 µM 41% | [11]; at 33.0 µM 57% | [11]; at 100.0 µM 61% | [12]; at 1.2 µM -3% | [12]; at 3.7 µM 8% | [12]; at 11.0 µM 42% | [12]; at 33.0 µM 58% | [12]; at 100.0 µM 55% | [13]; at 1.2 µM 10% | [13]; at 3.7 µM 32% | [13]; at 11.0 µM 63% | [13]; at 33.0 µM 69% | [13]; at 100.0 µM 64% | [14]; [17] 7% | [14]; [18] 36% | [15]; at 1.2 µM 9% | [15]; at 3.7 µM 26% | [15]; at 11.0 µM 50% | [15]; at 33.0 µM 57% | [15]; at 100.0 µM 49%

CC(C)CCC[C@@H](C)[C@H]1CC[C@H]2[C@@H]3CC[C@H]4C[C@H](N)CC[C@]4(C)[C@H]3CC[C@]12C
inactive: [1]; at 1.2 µM -2% | [1]; at 3.7 µM 2% | [1]; at 11.0 µM -3% | [1]; at 33.0 µM -7% | [1]; at 100.0 µM -6% | [2]; at 1.2 µM -1% | [2]; at 3.7 µM 0% | [2]; at 11.0 µM -3% | [2]; at 33.0 µM -2% | [2]; at 100.0 µM 1% | [3]; at 1.2 µM 0% | [3]; at 3.7 µM 2% | [3]; at 11.0 µM 7% | [3]; at 33.0 µM 7% | [3]; at 100.0 µM 7% | [4]; at 1.2 µM -3% | [4]; at 3.7 µM -2% | [4]; at 11.0 µM -2% | [4]; at 33.0 µM -2% | [4]; at 100.0 µM 2% | [5]; at 1.2 µM 1% | [5]; at 3.7 µM 4% | [5]; [17] -19% | [5]; at 11.0 µM 4% | [5]; at 33.0 µM -2% | [5]; [18] 49% | [5]; at 50.0 µM 27.1% | [5]; at 100.0 µM -2% | [6]; at 1.2 µM 0% | [6]; at 3.7 µM -1% | [6]; [17] -9% | [6]; at 11.0 µM -2% | [6]; at 33.0 µM -2% | [6]; [18] -12% | [6]; at 50.0 µM 46.2% | [6]; at 100.0 µM -3% | [7]; at 1.2 µM -1% | [7]; at 3.7 µM 1% | [7]; at 11.0 µM -1% | [7]; at 33.0 µM -4% | [7]; at 100.0 µM -1% | [16]; at 1.2 µM -7% | [16]; at 3.7 µM -5% | [16]; at 11.0 µM -4% | [16]; at 33.0 µM -16% | [16]; at 100.0 µM -7% | [9]; [17] -10% | [9]; [18] -3% | [9]; at 50.0 µM 19.2% | [10]; at 1.2 µM -2% | [10]; at 3.7 µM -4% | [10]; [17] -3% | [10]; at 11.0 µM -6% | [10]; at 33.0 µM -4% | [10]; [18] 52% | [10]; at 50.0 µM 15.1% | [10]; at 100.0 µM -2% | [11]; at 1.2 µM 8% | [11]; at 3.7 µM -8% | [11]; at 11.0 µM 6% | [11]; at 33.0 µM -4% | [11]; at 100.0 µM 5% | [12]; at 1.2 µM -2% | [12]; at 3.7 µM -2% | [12]; at 11.0 µM -4% | [12]; at 33.0 µM -7% | [12]; at 100.0 µM -3% | [13]; at 1.2 µM -3% | [13]; at 3.7 µM -22% | [13]; at 11.0 µM 6% | [13]; at 33.0 µM 6% | [13]; at 100.0 µM 13% | [14]; [17] 2% | [14]; [18] 55% | [14]; at 50.0 µM 39.9% | [15]; at 1.2 µM -1% | [15]; at 3.7 µM 0% | [15]; at 11.0 µM 3% | [15]; at 33.0 µM -6% | [15]; at 100.0 µM 3%
